For some of these results: Measured potencies and affinities stand elsewhere.

8 molecules from ChEMBL document CHEMBL3988442, “University of Dundee, Small-Polar-MMV Screening Library” (2021) can be followed below.

Common to all, as to design: scale not given: direction of the effect not stated beside the values
In assay [1] the target is Protein translocase subunit SecA (Escherichia coli (strain K12)) (UniProt P10408). The experiment in a line: Assay to Identify E. coli SecA ATPase Inhibitors. Type of assay: functional. As to conditions: 30 µM.
For assay [2], the target named is T1, Ubiquitin-activating enzyme e1, putative (Leishmania donovani (strain BPK282A1)) (UniProt E9BSI1).
T1 sequence (whole entry): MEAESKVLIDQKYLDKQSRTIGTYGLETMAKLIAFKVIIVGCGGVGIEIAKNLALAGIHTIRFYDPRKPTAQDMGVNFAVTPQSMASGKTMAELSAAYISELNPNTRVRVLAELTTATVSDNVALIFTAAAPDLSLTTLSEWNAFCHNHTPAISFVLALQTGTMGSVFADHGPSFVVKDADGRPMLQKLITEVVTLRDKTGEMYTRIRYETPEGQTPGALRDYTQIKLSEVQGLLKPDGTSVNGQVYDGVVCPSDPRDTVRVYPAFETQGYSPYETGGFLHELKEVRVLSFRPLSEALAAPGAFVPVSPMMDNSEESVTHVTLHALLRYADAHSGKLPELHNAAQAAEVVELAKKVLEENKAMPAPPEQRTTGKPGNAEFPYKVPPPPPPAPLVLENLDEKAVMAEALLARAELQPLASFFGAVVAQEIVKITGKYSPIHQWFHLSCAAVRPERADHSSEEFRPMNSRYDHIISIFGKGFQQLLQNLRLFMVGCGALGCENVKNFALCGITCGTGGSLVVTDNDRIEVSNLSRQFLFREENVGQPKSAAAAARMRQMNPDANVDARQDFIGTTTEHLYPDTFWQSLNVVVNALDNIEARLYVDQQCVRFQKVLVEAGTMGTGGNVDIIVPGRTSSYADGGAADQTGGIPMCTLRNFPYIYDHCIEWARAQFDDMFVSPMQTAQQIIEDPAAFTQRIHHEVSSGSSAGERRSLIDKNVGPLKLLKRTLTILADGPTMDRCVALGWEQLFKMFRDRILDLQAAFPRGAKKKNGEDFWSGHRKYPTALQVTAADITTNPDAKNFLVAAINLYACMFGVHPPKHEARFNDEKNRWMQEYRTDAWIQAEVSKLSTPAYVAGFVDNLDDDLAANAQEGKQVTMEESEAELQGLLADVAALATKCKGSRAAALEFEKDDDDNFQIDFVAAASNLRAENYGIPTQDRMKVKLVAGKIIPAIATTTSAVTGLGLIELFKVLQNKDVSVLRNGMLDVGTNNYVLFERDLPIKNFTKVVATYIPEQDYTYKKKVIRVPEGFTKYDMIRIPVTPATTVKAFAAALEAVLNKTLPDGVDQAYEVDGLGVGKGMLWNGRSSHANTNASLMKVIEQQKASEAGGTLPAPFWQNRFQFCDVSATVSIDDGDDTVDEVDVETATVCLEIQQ
In words: Leishmania donovani Ubiquitin Activating Enzyme (LdE1). The assay is classed as functional. To be noted: 30 µM.

Assay [3] concerns the target AMP-activated protein kinase, AMPK (Homo sapiens) (UniProt P54646+O43741+P54619+Q9UGJ0+Q9Y478+Q13131+Q9UGI9). In words: AMP-dependent Kinase enzyme assay. An in vitro enzyme assay that detects ADP turnover that is directly proportional to AMPK activity. This uses naive AMPK that is activated during the assay with MK-8722. The assay is classed as functional. As to conditions: 30 µM.

In assay [4] the target is Sialic acid-binding Ig-like lectin 9 (Homo sapiens) (UniProt Q9Y336). The experiment in a line: Hs-Siglec9 ALPHAscreen SOP 20170721. To be noted: 10 µM.
The next assay has as its system Trypanosoma cruzi. The experiment in a line: Trypanosoma cruzi phosphomannomutase and mannose-1-phosphate guanylyltransferase assay. As to conditions: 10 µM. Type of assay: functional.
Assay [5] has as its target T2, Arginase-2, mitochondrial (Homo sapiens) (UniProt P78540).
T2 sequence (whole entry): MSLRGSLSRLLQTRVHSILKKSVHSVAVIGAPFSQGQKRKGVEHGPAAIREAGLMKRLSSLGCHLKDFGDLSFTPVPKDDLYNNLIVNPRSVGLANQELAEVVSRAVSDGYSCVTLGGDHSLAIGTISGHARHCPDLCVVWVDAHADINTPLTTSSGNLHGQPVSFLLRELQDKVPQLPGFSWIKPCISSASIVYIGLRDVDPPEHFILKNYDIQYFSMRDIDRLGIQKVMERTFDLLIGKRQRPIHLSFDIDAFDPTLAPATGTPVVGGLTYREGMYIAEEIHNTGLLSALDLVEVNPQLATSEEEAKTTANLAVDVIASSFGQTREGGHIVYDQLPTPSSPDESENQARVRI
The experiment in a line: in vitro enzyme assay to detect the production of urea directly proportional to the activity of Arginase II. Note: in the data most compounds retested in dose-response had high values. Type of assay: functional. As to conditions: 33.3 µM.

In assay [6] the target is T3, Proteasome subunit beta (Trypanosoma cruzi) (UniProt O96673).
T3 sequence (whole entry): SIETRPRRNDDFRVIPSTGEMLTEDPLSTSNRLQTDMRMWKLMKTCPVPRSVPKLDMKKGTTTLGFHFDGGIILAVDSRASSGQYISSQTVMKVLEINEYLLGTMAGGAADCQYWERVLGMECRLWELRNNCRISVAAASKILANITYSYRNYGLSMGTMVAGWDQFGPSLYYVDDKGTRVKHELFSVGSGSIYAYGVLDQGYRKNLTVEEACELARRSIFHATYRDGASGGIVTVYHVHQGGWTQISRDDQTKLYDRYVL
In words: Trypanosoma cruzi proteasome chymotrypsin-like activity (TcProtChymo) assay. Note: in the data most compounds retested in dose-response had high values. To be noted: 9.37 µM. Type of assay: functional.

For the next assay, the species on record is Homo sapiens. The experiment in a line: To identify inhibition of the IFN signalling (Jak-Stat) pathway via expression of an eGFP reporter gene under the control of an IFN-stimulated response element (ISRE) containing MxA promoter. The assay is classed as functional. To be noted: 30 µM. A general note: A reporter such as luciferase makes a cellular process visible.

For assay [7], the target named is T4, Tyrosyl-tRNA synthetase, putative (Trypanosoma cruzi (strain CL Brener)) (UniProt Q4DSP6).
T4 sequence (whole entry): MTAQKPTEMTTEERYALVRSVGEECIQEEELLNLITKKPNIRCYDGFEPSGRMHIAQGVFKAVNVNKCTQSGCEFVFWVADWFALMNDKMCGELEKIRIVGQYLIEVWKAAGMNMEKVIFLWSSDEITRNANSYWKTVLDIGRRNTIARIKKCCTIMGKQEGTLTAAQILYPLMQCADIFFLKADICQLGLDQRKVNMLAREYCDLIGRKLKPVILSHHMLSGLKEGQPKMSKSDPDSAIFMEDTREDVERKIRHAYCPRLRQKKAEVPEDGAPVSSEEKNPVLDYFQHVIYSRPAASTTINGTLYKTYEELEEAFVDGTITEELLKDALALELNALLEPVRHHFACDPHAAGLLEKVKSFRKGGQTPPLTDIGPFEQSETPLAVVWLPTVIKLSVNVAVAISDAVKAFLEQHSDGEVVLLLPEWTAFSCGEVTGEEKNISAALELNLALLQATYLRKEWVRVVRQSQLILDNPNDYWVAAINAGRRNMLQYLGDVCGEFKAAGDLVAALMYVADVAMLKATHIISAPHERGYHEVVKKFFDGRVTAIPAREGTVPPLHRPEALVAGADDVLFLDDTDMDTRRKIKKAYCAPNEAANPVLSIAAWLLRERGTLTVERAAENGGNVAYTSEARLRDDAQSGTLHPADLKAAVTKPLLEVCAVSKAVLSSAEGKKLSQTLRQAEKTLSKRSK
The experiment in a line: Trypanosoma cruzi tyrosyl tRNA synthetase (TcYRS) _High Tyrosine SOP. Note: in the data most compounds retested in dose-response had high values. Type of assay: functional. To be noted: 30 µM.

In assay [8] the target is T4, Tyrosyl-tRNA synthetase, putative (Trypanosoma cruzi (strain CL Brener)). In words: Trypanosoma cruzi tyrosyl tRNA synthetase (TcYRS) SOP. To be noted: 30 µM. The assay is classed as functional.
The target in assay [9] is Chromo domain-containing protein 1 (Saccharomyces cerevisiae (strain ATCC 204508 / S288c) (Baker's yeast)) (UniProt P32657). The experiment in a line: ScCHD-1 Enzyme Inhibition Assay. Note: in the data most compounds retested in dose-response had high values. To be noted: 30 µM. Type of assay: functional.
Chromo domain-containing protein 1 (Saccharomyces cerevisiae (strain ATCC 204508 / S288c) (Baker's yeast)), sequence (P32657 whole entry, the tested form may be a part): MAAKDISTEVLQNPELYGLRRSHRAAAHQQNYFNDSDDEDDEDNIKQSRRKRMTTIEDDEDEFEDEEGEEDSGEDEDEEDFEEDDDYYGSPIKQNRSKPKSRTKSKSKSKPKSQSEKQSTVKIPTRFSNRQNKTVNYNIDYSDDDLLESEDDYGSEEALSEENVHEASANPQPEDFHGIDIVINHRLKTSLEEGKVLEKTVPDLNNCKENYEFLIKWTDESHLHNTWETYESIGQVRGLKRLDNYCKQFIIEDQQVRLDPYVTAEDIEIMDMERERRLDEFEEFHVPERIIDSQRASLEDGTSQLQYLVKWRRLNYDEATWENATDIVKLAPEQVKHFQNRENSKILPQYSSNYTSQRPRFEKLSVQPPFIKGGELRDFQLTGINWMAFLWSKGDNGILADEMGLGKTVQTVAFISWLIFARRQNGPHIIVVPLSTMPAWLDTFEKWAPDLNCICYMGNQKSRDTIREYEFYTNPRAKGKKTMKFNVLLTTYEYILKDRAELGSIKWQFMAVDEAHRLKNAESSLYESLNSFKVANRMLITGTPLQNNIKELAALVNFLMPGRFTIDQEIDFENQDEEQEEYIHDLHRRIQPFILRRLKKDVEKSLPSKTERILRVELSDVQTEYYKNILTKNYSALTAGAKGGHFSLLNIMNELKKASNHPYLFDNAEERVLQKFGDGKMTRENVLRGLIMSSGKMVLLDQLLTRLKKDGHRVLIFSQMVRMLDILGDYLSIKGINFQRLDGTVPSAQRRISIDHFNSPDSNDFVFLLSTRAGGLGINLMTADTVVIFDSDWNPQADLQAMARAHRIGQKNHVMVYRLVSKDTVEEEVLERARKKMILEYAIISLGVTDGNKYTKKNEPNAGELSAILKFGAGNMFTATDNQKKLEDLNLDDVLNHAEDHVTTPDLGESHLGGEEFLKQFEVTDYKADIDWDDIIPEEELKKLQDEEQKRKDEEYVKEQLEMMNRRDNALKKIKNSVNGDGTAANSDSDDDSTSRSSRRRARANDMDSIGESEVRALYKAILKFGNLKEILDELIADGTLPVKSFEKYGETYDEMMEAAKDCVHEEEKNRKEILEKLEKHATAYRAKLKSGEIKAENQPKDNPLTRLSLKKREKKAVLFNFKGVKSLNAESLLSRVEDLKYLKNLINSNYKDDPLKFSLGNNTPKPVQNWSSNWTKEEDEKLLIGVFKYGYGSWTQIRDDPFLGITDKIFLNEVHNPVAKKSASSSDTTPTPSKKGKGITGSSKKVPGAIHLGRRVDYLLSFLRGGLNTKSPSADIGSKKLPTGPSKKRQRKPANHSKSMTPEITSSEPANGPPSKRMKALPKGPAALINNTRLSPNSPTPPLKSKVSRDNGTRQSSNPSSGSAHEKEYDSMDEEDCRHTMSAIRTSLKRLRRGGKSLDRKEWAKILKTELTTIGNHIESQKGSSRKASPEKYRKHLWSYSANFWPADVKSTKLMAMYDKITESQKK

Protein translocase subunit SecA (Escherichia coli (strain K12)), sequence (P10408 whole entry): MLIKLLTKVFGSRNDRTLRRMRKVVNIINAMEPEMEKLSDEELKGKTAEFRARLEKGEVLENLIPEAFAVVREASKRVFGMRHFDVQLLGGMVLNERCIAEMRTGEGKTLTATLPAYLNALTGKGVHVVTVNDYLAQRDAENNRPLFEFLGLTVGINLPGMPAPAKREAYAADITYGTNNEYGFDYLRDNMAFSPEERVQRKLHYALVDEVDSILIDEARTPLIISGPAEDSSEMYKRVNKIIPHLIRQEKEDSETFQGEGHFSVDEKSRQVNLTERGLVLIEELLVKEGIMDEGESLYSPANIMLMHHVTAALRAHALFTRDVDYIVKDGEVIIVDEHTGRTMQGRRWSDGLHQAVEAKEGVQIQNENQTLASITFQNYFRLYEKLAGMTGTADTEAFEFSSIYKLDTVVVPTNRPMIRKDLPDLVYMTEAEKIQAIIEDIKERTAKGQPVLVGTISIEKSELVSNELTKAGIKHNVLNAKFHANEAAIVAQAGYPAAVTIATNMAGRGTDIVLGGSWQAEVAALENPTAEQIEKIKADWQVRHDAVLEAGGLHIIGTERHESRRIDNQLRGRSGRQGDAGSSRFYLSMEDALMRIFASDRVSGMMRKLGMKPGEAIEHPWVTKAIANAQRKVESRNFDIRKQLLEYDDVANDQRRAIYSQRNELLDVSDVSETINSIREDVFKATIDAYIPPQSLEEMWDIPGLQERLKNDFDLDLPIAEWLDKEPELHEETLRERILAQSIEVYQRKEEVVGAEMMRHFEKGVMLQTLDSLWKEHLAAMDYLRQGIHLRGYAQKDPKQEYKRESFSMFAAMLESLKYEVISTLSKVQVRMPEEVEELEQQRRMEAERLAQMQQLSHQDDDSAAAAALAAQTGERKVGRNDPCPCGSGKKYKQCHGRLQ
Sialic acid-binding Ig-like lectin 9 (Homo sapiens), sequence (Q9Y336 whole entry): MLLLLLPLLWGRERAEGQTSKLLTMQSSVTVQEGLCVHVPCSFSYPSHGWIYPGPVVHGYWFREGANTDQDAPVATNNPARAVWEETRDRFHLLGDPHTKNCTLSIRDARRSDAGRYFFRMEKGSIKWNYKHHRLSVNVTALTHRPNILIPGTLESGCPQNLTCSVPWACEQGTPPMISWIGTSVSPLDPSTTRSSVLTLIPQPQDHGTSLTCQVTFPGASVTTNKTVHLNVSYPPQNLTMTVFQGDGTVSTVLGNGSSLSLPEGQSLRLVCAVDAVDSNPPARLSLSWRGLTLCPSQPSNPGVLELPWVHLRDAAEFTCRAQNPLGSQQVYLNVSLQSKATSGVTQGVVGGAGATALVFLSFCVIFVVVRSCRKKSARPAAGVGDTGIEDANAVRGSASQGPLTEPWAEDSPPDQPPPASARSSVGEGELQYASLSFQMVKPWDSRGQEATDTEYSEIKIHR

For `Cc1ccc(CNC2CCN(CCc3ccncc3)CC2)s1`, the Percent Effect is -6.73% in assay [1]; -5.41% in assay [2]; -1.83% in [3]; 2.51% in assay [4]; -1.76% in the assay on Trypanosoma cruzi; 5.42% in assay [5]. The Percent Effect in assay [6] is 7.86%; in the assay filed under Homo sapiens, 1.37%; in [7], 7.92%; in assay [8] it was 8.54%; in assay [9], -4.89%.

As to `CC(NCc1ccccc1Br)c1ccc2[nH]c(=O)[nH]c2c1` (stereo not drawn), the Percent Effect was -1.71% in [1]; -18.9% in assay [2]; -5.22% in [3]; 10.9% in [4]; 5.19% in the assay on Trypanosoma cruzi; -0.401% in [5]. The Percent Effect was -0.18% in assay [6]; 25.5% in the assay filed under Homo sapiens; -0.493% in assay [7]; 6.17% in assay [8]; -4.59% in [9].

With `Cc1cnn(CC(C)NCc2csc(-c3ccco3)n2)c1` (stereo not drawn), the Percent Effect in assay [1] was -3.81%; in [2] it was -3.8%; in assay [3], 10.6%; in assay [4], -3.77%; in the assay with Trypanosoma cruzi it was -5.44%; in [5], -3.66%. In addition, the Percent Effect in assay [6] is 10.1%; in the assay listed under Homo sapiens it was 18.9%; in [7], 11.5%; in [8], 2.53%; in assay [9], -23.7%.

As for `Cc1ncc(CNC(=O)CCOc2ccccc2)c(C2CCCN2C)n1` (stereo not drawn), the Percent Effect was -0.839% in assay [1]; -1.35% in assay [2]; 18.7% in assay [3]; 7.48% in [4]; -6.32% in the assay with Trypanosoma cruzi; 3.02% in [5]. Moreover, the Percent Effect was 6.08% in assay [6]; 12.3% in the assay filed under Homo sapiens; 1.07% in assay [7]; 1.3% in assay [8]; -1.9% in assay [9].

Take `Cn1cnc(S(=O)(=O)N2CCCC2)c1Cl`: the Percent Effect is -1.75% in [1]; 4.17% in assay [2]; -5.49% in assay [3]; -0.277% in assay [4]; 1.46% in the assay on Trypanosoma cruzi; 13.2% in assay [5]. Moreover, the Percent Effect is 15.4% in [6]; -29.7% in the assay filed under Homo sapiens; 3.16% in assay [7]; 10.3% in assay [8]; -2.89% in assay [9].

For the molecule `CC(c1nc(C(C)(C)C)no1)N1CCN(CC(=O)N2CCOCC2)CC1` (stereo not drawn), the Percent Effect in assay [1] was -3.63%; in assay [2] it was 0%; in assay [3] it was 1.02%; in assay [4], 12.9%; in the assay with Trypanosoma cruzi, -1.66%; in assay [5], -1.18%. Also, the Percent Effect came to 10.1% in assay [6]; 0.488% in the assay filed under Homo sapiens; 2.13% in [7]; 2.6% in assay [8]; 1.93% in assay [9].

As for `O=C(Nc1ccccc1)C1CN(CC2CC2)CC12CCOCC2` (stereo not drawn), the Percent Effect in assay [1] was -1.55%; in [2], 5.33%; in [3], 7.28%; in assay [4], -3.04%; in the assay with Trypanosoma cruzi it was -0.579%; in assay [5] it was -8.42%. Moreover, the Percent Effect in assay [6] was 10.4%; in the assay filed under Homo sapiens it was -0.536%; in assay [7], -3.12%; in assay [8], -10%; in assay [9], -4.82%.

With `Clc1ccc2oc(C3CCN(Cc4cccnc4)CC3)nc2c1`, the Percent Effect was 0.753% in [1]; 13.5% in assay [2]; 5.18% in assay [3]; 16.9% in [4]; 5.02% with Trypanosoma cruzi; -10.5% in [5]. The Percent Effect is 15.5% in assay [6]; 32.2% in the assay filed under Homo sapiens; -0.529% in [7]; 12.2% in assay [8]; -6.96% in assay [9].
